Assay results: PubChem BioAssay
Calls of active or inactive are those of the source.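 Rule for the calls: active = z-score of at least 1.8 in each of two replicates, scored against plate mean and spread of sample wells; inactive = the rest.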

experiment: viability rescue of complex I mutant cybrids, primary screen, cell-based, galactose medium, ATP luminescence (AID 1645843); details: complex I mutant cybrid cells, 72 h, stronger effect = higher value;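 note: positive z means more ATP and so rescue of galactose-driven cybrid death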

With `Cc1cc(C(F)(F)F)nc(CNC(=O)c2ccc3nccnc3c2)n1` as the molecule, how does the z-score read?
The z-score was -0.69 (inactive).

For `CCc1noc(CN(C(=O)c2ccccc2-n2cccn2)C(C)C)n1`, which z-score is on record?
Its z-score is -0.655 (inactive).

For `Cn1ccnc1-c1ccccc1C(=O)N1CCN(Cc2cccc(F)c2)CC1`, which z-score is on record?
The z-score was 0.355 (inactive).

Which z-score does the source give for `Cc1nn(C)c(C)c1-c1ccnc(NCC(C)Oc2cccnc2)n1` (stereo not given) here?
Its z-score is 1.26 (inactive).

For `Cc1cc(C)c(C(=O)N2CCCCC2CCN2CCCC2=O)cc1C` (stereo not given), which z-score is on record?
The z-score was -0.46 (inactive).

Which z-score does the source give for `O=C(CC1CCCCCC1)N1CCC(Cn2cc(CO)nn2)CC1` here?
Its z-score is -0.5 (inactive).

Which z-score does the source give for `CCC1(CO)CCCN(c2ncc(C(F)(F)F)cc2Cl)C1` (stereo not given) here?
The z-score was 2.98 (active).

With `COc1cccc(-n2cc(-c3ccnc(N4CCCN(C(C)=O)CC4)n3)cn2)c1` as the molecule, how does the z-score read?
Its z-score is -1.14 (inactive).

With `COc1ccc(-c2ccc3cc(Cl)ccc3n2)c(OC)c1` as the molecule, how does the z-score read?
The z-score was 1.15 (inactive).

With `CC(=O)c1c(C)nn(CC(=O)Nc2ccnn2C2CCCCC2)c1C` as the molecule, how does the z-score read?
The z-score was 0.2 (inactive).

With `OC1(c2ccccc2)CCN(Cc2ccc(F)cc2Cl)C1` (stereo not given) as the molecule, how does the z-score read?
The z-score was -0.93 (inactive).

With `NCCCNC1CCN(c2ccc(-c3cccc(F)c3)cc2)CC1` as the molecule, how does the z-score read?
The z-score was -1.31 (inactive).

Which z-score does the source give for `CC(CCc1ccc(O)cc1)NC1CCCCCC1` (stereo not given) here?
The z-score was -0.855 (inactive).

For `CCn1ncc2[nH]c(-c3ccc(-c4ccccn4)cc3)nc21`, which z-score is on record?
The z-score was -1.15 (inactive).

For `CCC(CC)(CCC#N)CNC1COC2(CCCC2)C1` (stereo not given), which z-score is on record?
The z-score was -0.555 (inactive).

Which z-score does the source give for `CCCn1cc(-c2ccnc(NC(CC(C)(C)C)c3cccnc3)n2)c(C)n1` (stereo not given) here?
Its z-score is 1.13 (inactive).

Which z-score does the source give for `CCCc1ccc(C(=O)N2CCC2c2cccc(OC)c2)cc1` (stereo not given) here?
The z-score was 2.41 (active).

For `Cc1ccc2c(C(=O)N3CCCC3c3nc(C)no3)cc(-c3cnn(C)c3)nc2c1` (stereo not given), which z-score is on record?
The z-score was -0.585 (inactive).

For `CCCC(NC(=O)c1ccc[n+]([O-])c1)c1ccccc1` (stereo not given), which z-score is on record?
Its z-score is -0.43 (inactive).

With `CCCC(NC(=O)c1ccc(C#N)cc1)c1ccccc1` (stereo not given) as the molecule, how does the z-score read?
Its z-score is -0.32 (inactive).

Which z-score does the source give for `CCOC(=O)c1ccc(N2CCC(c3ccccc3F)C2)nc1` (stereo not given) here?
Its z-score is -0.015 (inactive).

For `Cc1nsc(NC(=O)NCc2cc(Cl)ccc2Cl)n1`, which z-score is on record?
Its z-score is -1.1 (inactive).

Which z-score does the source give for `CCn1ccnc1CN(C)Cc1ccc(-c2nc(C(F)(F)F)c(C)c(=O)[nH]2)cc1` here?
The z-score was 0.66 (inactive).

With `O=C(C1CCCCCC1)N1CCc2[nH]nc(C3CCC3)c2C1` as the molecule, how does the z-score read?
Its z-score is 0.435 (inactive).

With `CCCCc1cn(C2CCN(C(=O)C3CC3(CC)CC)CC2)nn1` (stereo not given) as the molecule, how does the z-score read?
Its z-score is 0.39 (inactive).

Which z-score does the source give for `CN(CC1COc2ccccc2O1)C(=O)Nc1nncs1` (stereo not given) here?
Its z-score is -0.295 (inactive).

For `C=C1C2(C(=O)N3CCC(c4ccccc4F)C3)CCC(C2)C1(C)C` (stereo not given), which z-score is on record?
Its z-score is 1.09 (inactive).

For `COc1ccccc1-c1noc(CN2CCOC2=O)n1`, which z-score is on record?
The z-score was 1.68 (inactive).

With `CCCCc1cc(=O)[nH]c(-c2ccc(CN(C)CCOC)cc2)n1` as the molecule, how does the z-score read?
The z-score was -0.415 (inactive).

With `CCCC(CCC)N[C@H](CO)Cc1ccccc1` as the molecule, how does the z-score read?
The z-score was -0.345 (inactive).

For `COc1ccc(-c2noc(C3CC(C(C)C)=NO3)n2)c(OC)c1` (stereo not given), which z-score is on record?
Its z-score is -0.525 (inactive).

With `CC1(C)C2(c3nc(Cc4c(F)cccc4Cl)no3)CC[C@@]1(C)C(=O)O2` as the molecule, how does the z-score read?
The z-score was -0.525 (inactive).

For `CCCC[C@@H]1C[C@@H]1C(=O)N1CCC(n2cc(C3CCCCC3)nn2)CC1`, which z-score is on record?
Its z-score is 1.86 (inactive).

For `CCC1(CNC(=O)Nc2nc(C)ns2)CCC1`, which z-score is on record?
Its z-score is 1.42 (inactive).

For `C=C1C(C)(C)[C@H]2CC[C@]1(C(=O)N1CCC(n3cc(CC(C)C)nn3)CC1)C2`, which z-score is on record?
Its z-score is -0.52 (inactive).

For `COc1ccc(CNCC2COCCO2)cc1OC` (stereo not given), which z-score is on record?
Its z-score is 3.29 (active).

For `CCn1cc(-c2cc(C(=O)N3CCCCCC3)c3cccc(C)c3n2)cn1`, which z-score is on record?
The z-score was 0.305 (inactive).

Which z-score does the source give for `Cc1cc(CN2CCC(Cc3ccc(F)cc3)CC2)n(C)n1` here?
The z-score was 0.225 (inactive).

For `Cc1ccc(-c2ccn(CC(=O)Nc3nn(C)c4ccccc34)n2)s1`, which z-score is on record?
The z-score was 2.7 (active).

With `CCc1n[nH]c2c1CN(C(=O)c1cncc(C)c1)CC2` as the molecule, how does the z-score read?
Its z-score is 1.23 (inactive).
